Data taken from PubChem BioAssay (EPA / NIEHS).
The source made the active and inactive calls. Rule for the calls: active = hit-call score of the fitted dose curve at least 0.9, where 1 is the maximum; inactive = score below 0.9.

Test: APR_HepG2_MitoticArrest_1hr: Apredica 1-hour HepG2 Assay for Mitotic Arrest (AID 2282672)
Conditions: high-content imaging, actives raise or lower the signal
Description: APR_HepG2_1hr is a cell-based, multiplexed-readout assay that uses HepG2, a human liver cell line, with measurements taken at 1 hour after chemical dosing in a 384-well plate.APR_HepG2_MitoticArrest_1hr is one of 10 assay component(s) measured or calculated from the APR_HepG2_1hr assay. It is designed to make measurements of cell phenotype, a form of morphology reporter, as detected with fluorescence intensity signals by HCS Fluorescent Imaging technology.Data from the assay component APR_HepG2_MitoticArrest_1hr was analyzed into 1 assay endpoint. This assay endpoint, APR_HepG2_MitoticArrest_1hr, was analyzed with bidirectional fitting relative to DMSO as the negative control and baseline of activity. Using a type of morphology reporter, measures of protein for gain or loss-of-signal activity can be used to understand the signaling at the pathway-level as they relate to the gene . Furthermore, this assay endpoint can be referred to as a primary readout, because this assay has produced multiple assay endpoints where this one serves a signaling function. To generalize the intended target to other relatable targets, this assay endpoint is annotated to the cell cycle intended target family, where the subfamily is arrest.
Cells were treated with dimethyl sulfoxide (DMSO) as a solvent control at a final concentration of 0.5% v/v or with compounds in DMSO with a resulting final DMSO concentration of 0.5% v/v. Compound treatment was done at concentrations of 0.39, 0.78, 1.56, 3.12, 6.24, 12.5, 25, 50, 100, and 200 uM in duplicate on each plate. Cells were treated with compounds for 1, 24, or 72 hr. Carbonyl […] m-chloro-phenylhydrazone (CCCP) and taxol were used as positive controls for mitochondrial function and cytoskeletal stability, respectively; DMSO served as the negative control for this experiment. Cells were fixed by the direct addition of 50 uL formaldehyde in Hank's Balanced Salt Solution (HBSS) to a final concentration of 3.7%. After incubation in the fixation medium for 30 min at room temperature (293-298 K), cells were rinsed twice with HBSS and treated with cell permeabilization buffer (16 uL of 0.5% Triton X-100) for 10 min at room temperature (293-298 K) before labeling. For mitochondrial membrane potential and mitochondrial measurements, pre-fixed cells were incubated with 50 uL of MitoTracker Red CMXRos (Invitrogen) at a concentration of 250 nM for 30 min before fixation. In the remaining cases, post-fixed cells were labeled by incubation with a multiplexed mixture of primary antibodies in HBSS for 60 min at room temperature (293-298 K) to detect immunoreactivity of c-Jun (1:500), phospho-histone H3 (1:100), phospho-histone H2A.x (1:200), p53 (1:400), alpha-tubulin (1:200) and Hoechst 33342 (2 ug/mL). Cells were labeled for multiplexed imaging on two separate plates: a) Hoechst 33342, MitoTracker Red, phospho-histone H3, and alpha-tubulin, and b) Hoechst 33342, phospho-histone H2A.x, and c-Jun. A final rinse with HBSS (50 uL) was performed before analysis. The primary and secondary antibodies for the proteins were phospho-histone H3 (rabbit anti-phospho-histone H3 and FITC-donkey anti-rabbit IgG), phospho-histone H2A.x (mouse anti-phospho-histone H2A.x and FITC-donkey anti-mouse IgG), c-Jun (rabbit anti-phospho-c-Jun and Cy3-donkey anti-rabbit IgG), p53 (sheep anti-p53 and Cy5-donkey anti-sheep IgG), alpha-tubulin (mouse anti-alpha-tubulin and Cy5-donkey anti-mouse IgG). These antibodies are available as the CellCiphr HepG2 assay kit (Millipore).Digital images of each well were captured using a Cellomics ArrayScan VTI (Thermo Scientific Cellomics) (0.8 NA objective, 0.63x optical coupler, and XF-93 filter set) at 20x magnification. The images were acquired using the autofocus feature of the ArrayScan instrument, which entails the following steps. First, the camera focuses on channel 1 (Hoechst 33342), where nuclei are identified. Second, a Z offset of 1 um is used for capturing mitochondria (MitoTracker Red). […]

| Structure (SMILES) | outcome |
| --- | --- |
| CN(C)C(=O)Nc1cccc(C(F)(F)F)c1 | inactive |
| CCCOc1nn(C(=O)NS(=O)(=O)c2ccccc2C(=O)OC)c(=O)n1C | inactive |
| CCOC(=O)CC(SP(=O)(OC)OC)C(=O)OCC (stereo not given) | inactive |
| CCOP(=S)(OCC)Oc1ccc([N+](=O)[O-])cc1 | inactive |
| CCCCOC(=O)[C@@H](C)Oc1ccc(Oc2ccc(C#N)cc2F)cc1 | inactive |
| COc1ccc(C(=CC(=O)N2CCOCC2)c2ccc(Cl)cc2)cc1OC | inactive |
| CCNc1nc(Cl)nc(NC(C)(C)C#N)n1 | inactive |
| S=C1NCCN1 | inactive |
| CCc1cccc(CC)c1N(COC)C(=O)CCl | inactive |
| CCOC(=O)COc1cc(-c2nn(C)c(OC(F)F)c2Cl)c(F)cc1Cl | inactive |
| CCOP(=O)(OCC)Oc1cc(C)nc(C(C)C)n1 | inactive |
| CNC(=O)ON=C(C)SC | inactive |
| CN(C)NC(=O)CCC(=O)O | inactive |
| CCOP(=O)(SC(C)CC)N1CCSC1=O (stereo not given) | inactive |
| CC1=NNC(=O)N(/N=C/c2cccnc2)C1 | inactive |
| COc1cccc(C(=O)NN(C(=O)c2cc(C)cc(C)c2)C(C)(C)C)c1C | inactive |
| CCC(=NOC/C=C/Cl)C1=C(O)CC(C2CCOCC2)CC1=O (stereo not given) | inactive |
| CCC(=O)Nc1ccc(Cl)c(Cl)c1 | inactive |
| CCOP(=O)(NC(C)C)Oc1ccc(SC)c(C)c1 (stereo not given) | inactive |
| CCOP(=S)(OCC)SCCSCC | inactive |

| Structure (SMILES) | outcome |
| --- | --- |
| CCCOCC(=Nc1ccc(Cl)cc1C(F)(F)F)n1ccnc1 | inactive |
| COP(=O)(OC)C(O)C(Cl)(Cl)Cl (stereo not given) | inactive |
| COP(=O)(NC(C)=O)SC (stereo not given) | inactive |
| CNC(=O)ON=C(SC)C(=O)N(C)C | inactive |
| CC(=NC#N)N(C)Cc1ccc(Cl)nc1 | inactive |
| CCOP(=S)(OCC)OC(Cl)C(Cl)(Cl)Cl (stereo not given) | inactive |
| CC1(C(=O)Nc2ccc(O)c(Cl)c2Cl)CCCCC1 | inactive |
| FC(F)C(F)(F)OCC(Cn1cncn1)c1ccc(Cl)cc1Cl (stereo not given) | inactive |
| Nc1c(Cl)cc([N+](=O)[O-])cc1Cl | inactive |
| CON=C(C(=O)OC)c1ccccc1CON=C(C)c1cccc(C(F)(F)F)c1 | inactive |
| CC(C)N(C(=O)SCC(Cl)=C(Cl)Cl)C(C)C | inactive |
| CCCSP(=O)(OCC)Oc1ccc(Br)cc1Cl (stereo not given) | inactive |
| CCCCOC(=O)c1ccccc1C(=O)O | inactive |
| CCCCN(CC)c1c([N+](=O)[O-])cc(C(F)(F)F)cc1[N+](=O)[O-] | inactive |
| C[N+]1(C)CCCCC1 | inactive |
| CC(Oc1cccc(Cl)c1)C(=O)O (stereo not given) | inactive |
| CSc1nc(NC(C)C)nc(NC(C)C)n1 | inactive |
| CN1COCN(Cc2cnc(Cl)s2)C1=N[N+](=O)[O-] | inactive |
| CC(COc1ccc(Oc2ccccc2)cc1)Oc1ccccn1 (stereo not given) | inactive |
| CCCSP(=O)(OCC)SCCC | inactive |
